# Several values for one entry are separate records, joined by “and”; a condition that tells them apart may be missing. Equal entries are not always repeated. Inconclusive results are not listed. The source holds several records for some structures; these can differ, active in one and inactive in another. Activity calls are given as the source filed them. The calls were made as follows, unless noted: active = hit-call score of the fitted dose curve at least 0.9, where 1 is the maximum; inactive = score below 0.9.
# Columns and labels:
# [1] = TAMU_PeakParms_SingleDonor1434_QT: Texas A&M University (TAMU) 1.5-hr Human Induced Pluripotent Stem Cell (iPSC)-derived Cardiomyocytes Calcium (Ca+2) Flux Assay for Cardiotoxicity: QT (decay-rise ratio) (AID 2284235; active = hit-call score of the fitted dose curve at least 0.9, where 1 is the maximum)
# How it was run: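 iPSC-derived cardiomyocytes (single donor 1434) dosed at 0.2, 1, 10, 100 uM final in 0.5% DMSO, 90 min at 37C. Ca2+ flux fluorescence decay/rise ratio; EC05 (5% increase versus DMSO) as POD, excluding beat-arrest and severe-notch data.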
# [2] = read-out: Tumor necrosis factor (Homo sapiens) (UniProt P01375); assay: BSK_BT_xTNFa: BioMAP Diversity Plus: BT Assay for Tumor necrosis factor alpha (TNF-alpha) Biomarker Activity (AID 2284230); details: primary human B cells with PBMC
# How it was run: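 Read-out: Luminex xMAP quantitation of secreted TNF-alpha from a B cell/PBMC co-culture 24 h after compound addition. Signal analysed relative to DMSO vehicle, positive fitting direction.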
# [3] = read-out: Vascular cell adhesion molecule 1 (VCAM1), VCAM1 (gene 7412); assay: BSK_MyoF_VCAM1: BioMAP Diversity Plus: MyoF Assay for Vascular cell adhesion molecule 1 (VCAM1) Biomarker Activity (AID 2284231); details: primary human lung fibroblasts
# How it was run: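 Primary human lung fibroblasts were dosed with test chemical for 24 h, then cell-surface VCAM-1 was measured by ELISA. Activity was fitted in the positive direction against DMSO as negative control and baseline.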
# [4] = read-out: Collagen I, COL1A1 (gene 1277); assay: BSK_MyoF_CollagenI: BioMAP Diversity Plus: MyoF Assay for Collagen I Biomarker Activity (AID 2284238); details: primary human lung fibroblasts
# How it was run: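 Human lung fibroblasts were exposed to test chemical for 24 h, then Collagen I was quantified by ELISA. Activity was fitted in the increasing direction against DMSO as the negative control and baseline.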
# [5] = read-out: Collagen III, COL3A1 (gene 1281); assay: BSK_MyoF_CollagenIII: BioMAP Diversity Plus: MyoF Assay for Collagen III Biomarker Activity (AID 2284239); details: primary human lung fibroblasts
# How it was run: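 Human lung fibroblasts were dosed with chemicals and, 24 hours later, collagen III was measured by ELISA. Activity was fitted in the positive direction against the DMSO negative-control baseline.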
# [6] = UKN4_HCS_LUHMES_cell_viability: Viability Assessment in the University of Konstanz (UKN) Leist Lab Neurite Outgrowth Assay in human LUHMES cells (UKN4) (AID 2284232)
# How it was run: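 Fluorescence intensity from high-content imaging of Hoechst H-33342/calcein-AM-stained cells served as the viability read-out. Human LUHMES precursors were differentiated 2 days, replated and treated 24 h; curves were fitted bidirectionally against DMSO.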
# [7] = UKN2_HCS_IMR90_cell_viability: Viability Assessment in the University of Konstanz (UKN) Leist Lab Neural Crest Cell Migration Assay in human induced IMR90 Pluripotent Stem Cells (UKN2) (AID 2284233);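 also: viability of neural crest cells differentiated from IMR90 iPSC measured by calcein-AM fluorescence imaging; cells exposed to compound for 24 h after a 24 h migration phase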
# How it was run: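 iPSC-derived (IMR90) neural crest cells seeded around silicone stoppers on PLO/laminin/fibronectin; after 24 h migration in N2-S with EGF/FGF, chemical added for 24 h. Calcein-AM/Hoechst stained 30 min, high-content imaged; bidirectional fit versus DMSO.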
# [8] = CCTE_Mundy_HCI_Cortical_NOG_NeuronCount: CCTE's Neurite Outgrowth Assay in rat cortical cells for Neuron Count, Mundy Lab (AID 2284236; active = hit-call score of the fitted dose curve at least 0.9, where 1 is the maximum;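 also: neurons counted by imaging betaIII-tubulin and Hoechst stained cortical cells; cells exposed to compound for about 48 hours before fixation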)
# How it was run: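 Read-out: neuron number by high-content imaging of betaIII-tubulin (Alexa Fluor-488) and Hoechst-labelled rat primary cortical cells.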
# [9] = TAMU_HCS_1.5hr_SingleDonor1434_Cytotoxicity: Cytotoxicity Assessment using High-content Screening (HCS) Fluorescent Imaging for the Texas A&M University (TAMU) 1.5-hr Human Induced Pluripotent Stem Cell (iPSC)-derived Cardiotoxicity Assay (AID 2284234; active = hit-call score of the fitted dose curve at least 0.9, where 1 is the maximum)
# Method: TAMU_HCS_1.5hr is a cell-based, multiplexed-readout assay that uses iPSC-derived cardiomyocytes with measurements taken at 1.5 hours after chemical dosing in a microplate: 384-well plate.TAMU_HCS_1.5hr_SingleDonor1434_Cytotoxicity is a phenotype derived from the Total.Cells parameter and uses an EC10 as its POD (10% decrease in total cell count, compared to controls). Total Cells measures the total number of nuclei (cell count) using HCS Fluorescent Imaging technology. There is no preprocessing performed on the data to model this phenotype.Data from the assay component TAMU_HCS_1.5hr_Cytotoxicity was analyzed into 1 assay endpoint. This assay endpoint, TAMU_HCS_1.5hr_Cytotoxicity, was analyzed in the positive analysis fitting direction relative to DMSO as the negative control and baseline of activity. Using a type of viability reporter, loss-of-signal activity can be used to understand changes in the viability. To generalize the intended target to other relatable targets, this assay endpoint is annotated to the cell cycle intended target family, where the subfamily is cytotoxicity. […]
# [10] = CCTE_Mundy_HCI_Cortical_NOG_BPCount: CCTE's Neurite Outgrowth Assay in rat cortical cells for Branch Point Count, Mundy Lab (AID 2284237);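 also: branch points counted about two days after chemical exposure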
# How it was run: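 Measured 50.33 h after dosing, this morphology endpoint uses rat primary cortical cultures labelled for betaIII-tubulin. Branch points are quantified by high-content imaging, with DMSO as negative control and baseline.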
# Chain of Tumor necrosis factor (Homo sapiens) (P01375 whole entry, looked up): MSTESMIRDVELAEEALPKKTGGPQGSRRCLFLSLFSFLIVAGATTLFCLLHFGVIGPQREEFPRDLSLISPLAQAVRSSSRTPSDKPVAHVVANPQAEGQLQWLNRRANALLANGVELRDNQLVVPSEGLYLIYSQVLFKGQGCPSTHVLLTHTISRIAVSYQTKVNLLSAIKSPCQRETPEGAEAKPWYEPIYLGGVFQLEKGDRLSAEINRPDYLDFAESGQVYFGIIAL
smiles,measurement,setting,value
c1ccc2cc3c(ccc4ccccc43)cc2c1,outcome,[1],inactive
C=C(C)C(=O)OCCC(F)(F)C(F)(F)C(F)(F)C(F)(F)C(F)(F)C(F)(F)F,outcome,[2],inactive
same,outcome,[3],inactive
same,outcome,[4],inactive
same,outcome,[5],inactive
CN1CCC[C@H]1c1cccnc1,outcome,[6],inactive
same,outcome,[7],inactive
same,outcome,[8],inactive
CC#C[C@]1(O)CC[C@H]2[C@@H]3CCC4=CC(=O)CCC4=C3[C@@H](c3ccc(N(C)C)cc3)C[C@@]21C,outcome,[6],inactive
same,AC50,[7],16.5 µM (active) and 8.62 µM (active)
same,outcome,[9],inactive
same,AC50,[8],69.2 µM (active) and 15 µM (active)
same,AC50,[10],26.2 µM (active) and 24.2 µM (active)
OCCC(F)(F)C(F)(F)C(F)(F)C(F)(F)C(F)(F)C(F)(F)C(F)(F)C(F)(F)F,AC50,[2],45.5 µM (active) and 41.3 µM (active)
same,AC50,[3],13.4 µM (active) and 9.75 µM (active)
same,AC50,[4],19.8 µM (active) and 17.2 µM (active)
same,AC50,[5],14.5 µM (active) and 10 µM (active)
CCCCCCCCCCCCCC[N+](C)(C)C,AC50,[2],2.59 µM (active)
same,AC50,[3],3.84 µM (active)
same,AC50,[4],1.5 µM (active)
same,AC50,[5],1.85 µM (active)
c1ccc2c(c1)ccc1ccccc12,outcome,[1],inactive
C[C@@H]1C[C@H]2[C@@H]3CCC4=CC(=O)C=C[C@]4(C)[C@@]3(F)[C@@H](O)C[C@]2(C)[C@@]1(O)C(=O)COP(=O)(O)O,AC50,[2],245 nM (active) and 100 nM (active)
same,outcome,[3],inactive
same,outcome,[4],inactive
same,outcome,[5],inactive
CC1=C(/C=C/C(C)=C/C=C/C(C)=C/C(=O)O)C(C)(C)CCC1,AC50,[6],48 µM (active)
same,outcome,[7],inactive
same,outcome,[8],inactive
NCC(F)(F)C(F)(F)C(F)(F)C(F)(F)C(F)(F)C(F)(F)C(F)(F)F,outcome,[2],inactive
same,outcome,[3],inactive
same,outcome,[4],inactive
same,outcome,[5],inactive
c1ccc2c(c1)Cc1ccccc1-2,outcome,[1],inactive
OCCC(F)(F)C(F)(F)C(F)(F)C(F)(F)C(F)(F)C(F)(F)F,AC50,[2],41.4 µM (active)
same,outcome,[2],inactive
same,outcome,[3],inactive
same,AC50,[4],54.6 µM (active)
same,outcome,[4],inactive
same,outcome,[5],inactive
FC(F)(I)C(F)(F)C(F)(F)C(F)(F)C(F)(F)C(F)(F)I,AC50,[2],21.2 µM (active) [middle of 5 runs]
same,AC50,[3],5.28 µM (active) [middle of 5 runs]
same,AC50,[4],4.42 µM (active) [middle of 5 runs]
same,AC50,[5],4.38 µM (active) [middle of 5 runs]

# From PubChem BioAssay (EPA / NIEHS)
